What was measured:
Settings in all cases: concentration: 1 μM, replicates: in singlicate; n = 1
[1] = system: T1, GRK2
T1 construct: gene ADRBK1

[2] = system: T2, GRK3
T2 construct: gene ADRBK2

[3] = system: GRK4
[4] = system: GRK7
[5] = system: GSK3A
[6] = system: GSK3B
[7] = system: T3, HASPIN
T3 construct: gene GSG2

[8] = system: HCK
[9] = system: HIPK1
[10] = system: HIPK2
[11] = system: HIPK3
[12] = system: HIPK4
[13] = system: HPK1
[14] = system: HUNK
[15] = system: ICK
[16] = system: IGF1R
[17] = system: T4, IKK-alpha
T4 construct: gene CHUK

[18] = system: T5, IKK-beta
T5 construct: gene IKBKB

[19] = system: T6, IKK-epsilon
T6 construct: gene IKBKE

[20] = system: INSRR
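Note: KINOMEscan kinase panel screen.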

| SMILES | %Inh [1] [%] | %Inh [2] [%] | %Inh [3] [%] | %Inh [4] [%] | %Inh [5] [%] | %Inh [6] [%] | %Inh [7] [%] | %Inh [8] [%] | %Inh [9] [%] | %Inh [10] [%] | %Inh [11] [%] | %Inh [12] [%] | %Inh [13] [%] | %Inh [14] [%] | %Inh [15] [%] | %Inh [16] [%] | %Inh [17] [%] | %Inh [18] [%] | %Inh [19] [%] | %Inh [20] [%] |
| --- | --- | --- | --- | --- | --- | --- | --- | --- | --- | --- | --- | --- | --- | --- | --- | --- | --- | --- | --- | --- |
| O=C(NCCNc1ccnc(Nc2ccc(F)cc2)n1)Nc1ccc2c(c1)OCO2 [GSK1379882] | 0 | 0 | 0 | 0 | 34 | 6 | 0 | 0 | 0 | 0 | 9 | 0 | 37 | 1 | 0 | 0 | 3 | 7 | 14 | 0 |
| COc1cc2nccc(Nc3ccc(OCc4ccc(NC(C)=O)cc4)cc3)c2cc1OC.Cl [GW440135] | 0 | 17 | 23 | 4 | 0 | 0 | 18 | 0 | 0 | 0 | 0 | 0 | 36 | 21 | 0 | 0 | 10 | 0 | 3 | 8 |
| CCn1c(-c2nonc2N)nc2ccccc21 [SB-693162/GW549034] | 0 | 14 | 30 | 25 | 0 | 37 | 0 | 0 | 29 | 45 | 62 | 1 | 7 | 36 | 64 | 0 | 23 | 49 | 29 | 48 |
| CCc1nc(-c2cccc(C)c2)c(-c2ccncc2)s1 | 0 | 0 | 0 | 0 | 27 | 0 | 0 | 21 | 30 | 0 | 0 | 0 | 8 | 0 | 0 | 0 | 0 | 0 | 0 | 0 |
| COc1cccc(-n2cnc3c(N)ncnc32)c1 [SKF-97416] | 0 | 11 | 10 | 27 | 0 | 35 | 0 | 8 | 18 | 22 | 26 | 13 | 0 | 16 | 34 | 0 | 50 | 32 | 0 | 5 |
| Cc1nn2c(=O)cc(N3CCOCC3)nc2n1Cc1cccc(Cl)c1Cl [GSK2342769] | 0 | 83 | 2 | 0 | 10 | 13 | 8 | 0 | 0 | 0 | 38 | 0 | 32 | 0 | 2 | 5 | 19 | 18 | 5 | 0 |
| CCS(=O)c1ccc(-c2coc3ccc(-c4nnc(C)o4)cc23)cc1 (stereo not shown) | 0 | 5 | 21 | 19 | 91.6 | 58 | 17 | 33 | 30 | 43 | 21 | 0 | 11 | 0 | 10 | 0 | 10 | 6 | 0 | 0 |
| Nc1ncnc2c1ncn2-c1cccc2ccccc12 [SKF-97184] | 0 | 0 | 14 | 4 | 8 | 23 | 60 | 7 | 34 | 0 | 0 | 7 | 2 | 45 | 0 | 0 | 16 | 3 | 0 | 0 |
| Nc1nc(-c2ccccc2F)c(-c2ccnc3ccccc23)s1 [GW560459] | 0 | 50 | 0 | 0 | 3 | 0 | 25 | 0 | 0 | 0 | 3 | 0 | 7 | 12 | 0 | 20 | 28 | 9 | 18 | 0 |
| Cc1nnc(-c2ccc3ncn(-c4ccc(S(C)=O)cc4)c3c2)o1 (stereo not shown) | 0 | 0 | 0 | 0 | 74 | 36 | 0 | 13 | 28 | 10 | 13 | 6 | 0 | 0 | 0 | 0 | 25 | 7 | 0 | 0 |
| COc1ccc(CNC(=O)NC2CCN(c3ccnc(Nc4ccc(F)cc4)n3)C2)cc1 (stereo not shown) [GSK1379706] | 0 | 51 | 19 | 0 | 23 | 1 | 32 | 0 | 19 | 13 | 30 | 8 | 49 | 0 | 0 | 13 | 3 | 0 | 30 | 0 |
